# Assay results published in PubChem BioAssay (Tox21).
# Several values for one entry are separate records, joined by “and”; a condition that tells them apart may be missing. Equal entries are not always repeated. Results filed as inconclusive are left out. A call without a number means that no potency is given here. Where a structure was tested more than once in an assay, its records may differ in their call. Activity calls are given as the source filed them. Unless noted, calls come from the whole dose curve.
# Key:
# [1] = Nuclear factor erythroid 2-related factor 2/antioxidant responsive element (Nrf2/ARE) small molecule agonists: qHTS cell viability counter screen in human keratinocytes (AID 1919968; active = well fitted curve in the direction sought with a large enough effect in the repeat runs; an effect the other way counts as inactive or inconclusive; note: nearly all actives have a fitted effect of over 55% in size; note: potency is the fitted concentration of half-maximal effect)
# Outline: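 Cells of the KeratinoSens line were plated at 1,500 per well and left for 5 h before compound transfer from DMSO stocks. After a 23 h incubation (37 C, 5% CO2), CellTiter-Fluor was added. Signal was taken as fluorescence intensity 1 h later.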
# [2] = Nuclear factor erythroid 2-related factor 2/antioxidant responsive element (Nrf2/ARE) small molecule agonists: luciferase reporter gene qHTS assay in human keratinocytes (AID 1919969); note: nearly all actives have a fitted effect of over 35% in size; note: potency is the fitted concentration of half-maximal effect
# [3] = biological target: Gonadotropin-releasing hormone receptor (Homo sapiens) (UniProt P30968); experiment: Human gonadotropin-releasing hormone receptor (GnRHR) small molecule agonists, calcium flux assay in GnRHR-HEK293 cells (AID 1920063); note: nearly all actives have a fitted effect of over 35% in size
# Sequence of Gonadotropin-releasing hormone receptor (Homo sapiens) (P30968 whole entry, looked up): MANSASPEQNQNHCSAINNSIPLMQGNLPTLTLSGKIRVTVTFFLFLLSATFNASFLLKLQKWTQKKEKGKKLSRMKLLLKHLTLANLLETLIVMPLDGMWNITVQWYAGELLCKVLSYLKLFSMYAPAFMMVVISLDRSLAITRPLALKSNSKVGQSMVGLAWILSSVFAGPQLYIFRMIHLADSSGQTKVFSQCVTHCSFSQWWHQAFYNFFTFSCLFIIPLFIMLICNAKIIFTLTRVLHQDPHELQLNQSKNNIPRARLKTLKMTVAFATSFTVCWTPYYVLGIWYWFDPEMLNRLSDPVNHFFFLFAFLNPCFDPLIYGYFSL
# Outline: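 Compounds dissolved in DMSO are pin-transferred onto dye-loaded GnRHR-HEK293 cells, which were seeded 18 h before at 37 C/5% CO2. Calcium signal is read as fluorescence intensity at 1 s intervals for 3 min.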
# [4] = biological target: KiSS-1 receptor (Homo sapiens) (UniProt Q969F8); experiment: Human kisspeptin (KISS1R) small molecule agonists, calcium flux assay in KISS1R-HEK293 cells (AID 1920064; active = well fitted curve in the direction sought with a large enough effect in the repeat runs; an effect the other way counts as inactive or inconclusive)
# Sequence of KiSS-1 receptor (Homo sapiens) (Q969F8 whole entry, looked up): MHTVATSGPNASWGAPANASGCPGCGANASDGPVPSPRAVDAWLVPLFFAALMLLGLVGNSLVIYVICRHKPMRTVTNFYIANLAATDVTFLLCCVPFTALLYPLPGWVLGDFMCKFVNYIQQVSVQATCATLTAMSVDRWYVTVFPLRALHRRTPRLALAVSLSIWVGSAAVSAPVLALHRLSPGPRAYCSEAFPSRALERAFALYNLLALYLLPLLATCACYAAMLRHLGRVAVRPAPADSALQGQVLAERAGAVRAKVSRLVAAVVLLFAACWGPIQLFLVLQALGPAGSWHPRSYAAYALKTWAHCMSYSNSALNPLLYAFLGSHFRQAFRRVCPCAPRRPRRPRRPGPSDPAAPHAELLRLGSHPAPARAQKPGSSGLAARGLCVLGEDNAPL
# Outline: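 Cell line: HEK293, stable human KISS1R. Dye loading 1 h at 37 C after 18 h culture. Read: kinetic fluorescence, 480/540 nm, 3 min at 1 s intervals.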
# [5] = G protein-coupled receptor (GPCR) small molecule agonists, calcium flux assay: HEK293 wild type cell line counter screen (AID 1920065)
# Outline: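 Tox21 10K compounds, 15 concentrations each in triplicate, pin-transferred in DMSO onto dye-loaded cells; kinetic read at 480/540 nm for 3 min, 1 s intervals.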
# [6] = p53 small molecule agonists, cell-based qHTS assay with human liver microsomes: qHTS cell viability counter screen (AID 1963579); note: nearly all actives have a fitted effect of over 45% in size; note: potency is the fitted concentration of half-maximal effect
# Outline: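 In this multiplexed counter screen, the reporter plates were subsequently treated with CellTiter-Glo so that cell viability, reflected by luminescence, could be recorded for p53RE-bla cells dosed 16 h with compounds under microsomal activation (HLM and NADPH).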
# [7] = p53 small molecule agonists, cell-based qHTS assay with rat liver microsomes: qHTS cell viability counter screen (AID 1963580); note: nearly all actives have a fitted effect of over 45% in size; note: potency is the fitted concentration of half-maximal effect
# Outline: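 After the beta-lactamase ratio was read, CellTiter-Glo was added to the same wells and luminescence measured at 30 min; cells had been treated 16 h at 37 C with compounds, rat liver microsomes and NADPH (0.5 mg/mL final each).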
# [8] = p53 small molecule agonists, cell-based qHTS assay: qHTS cell viability counter screen (AID 1963581); note: nearly all actives have a fitted effect of over 45% in size; note: potency is the fitted concentration of half-maximal effect
# Outline: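 ATP content measured by luminescence in HCT-116 p53RE-bla cells treated 16 h at 37 C, same wells as the reporter screen.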
# [9] = p53 small molecule agonists, cell-based qHTS assay (AID 1963582; active = well fitted activation curve with a large enough effect in the signal ratio in the repeat runs, not every such curve was filed as active; the % refers to the signal ratio)
# Outline: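 16 h compound exposure (37 C) of p53 response element–bla cells, preceded by 5 h recovery at 37 C/5% CO2; read-out via LiveBLAzer B/G FRET substrate, 2 h RT, fluorescence intensity.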
# [10] = biological target: 5-hydroxytryptamine receptor 2A (Homo sapiens) (UniProt P28223); experiment: 5-hydroxytryptamine receptor 2A (HTR2A) small molecule antagonists, cell-based qHTS assay (AID 1963586); note: nearly all actives have a fitted effect of over 45% in size; note: potency is the fitted concentration of half-maximal effect
# Sequence of 5-hydroxytryptamine receptor 2A (Homo sapiens) (P28223 whole entry, looked up): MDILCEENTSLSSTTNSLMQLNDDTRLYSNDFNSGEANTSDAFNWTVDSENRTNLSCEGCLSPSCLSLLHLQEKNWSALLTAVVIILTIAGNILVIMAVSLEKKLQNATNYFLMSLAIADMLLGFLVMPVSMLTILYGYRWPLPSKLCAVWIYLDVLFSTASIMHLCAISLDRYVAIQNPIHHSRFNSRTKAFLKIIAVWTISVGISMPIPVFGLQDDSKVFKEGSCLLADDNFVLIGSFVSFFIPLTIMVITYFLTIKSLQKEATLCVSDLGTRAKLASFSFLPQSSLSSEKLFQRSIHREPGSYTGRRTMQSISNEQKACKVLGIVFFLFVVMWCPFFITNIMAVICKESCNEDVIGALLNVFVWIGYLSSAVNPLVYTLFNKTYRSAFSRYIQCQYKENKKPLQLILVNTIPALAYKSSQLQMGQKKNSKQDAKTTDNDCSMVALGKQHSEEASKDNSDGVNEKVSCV
# Outline: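 CHO cells stably expressing human HTR2A were plated for 18 h at 37 C, then loaded with calcium dye for 1 h. Compounds were preincubated 5 min at room temperature before DOI (4 nM solution) was added. Kinetic fluorescence was read for 3 min.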
# [11] = biological target: 5-hydroxytryptamine receptor 2A (Homo sapiens) (UniProt P28223); experiment: 5-hydroxytryptamine receptor 2A (HTR2A) small molecule agonists, cell-based qHTS assay (AID 1963587); note: nearly all actives have a fitted effect of over 30% in size; note: potency is the fitted concentration of half-maximal effect
# Outline: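 CHO cells stably expressing human HTR2A, plated 18 h, loaded with calcium dye 1 h at 37 C. Agonist mode: compounds added and intracellular calcium fluorescence recorded kinetically for 2 min at 1 sec intervals.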
# [12] = biological target: Muscarinic acetylcholine receptor M1 (Homo sapiens) (UniProt P11229); experiment: Cholinergic receptor muscarinic 1 (CHRM1) small molecule agonists, cell-based qHTS assay (AID 1963589); note: nearly all actives have a fitted effect of over 35% in size
# Sequence of Muscarinic acetylcholine receptor M1 (Homo sapiens) (P11229 whole entry, looked up): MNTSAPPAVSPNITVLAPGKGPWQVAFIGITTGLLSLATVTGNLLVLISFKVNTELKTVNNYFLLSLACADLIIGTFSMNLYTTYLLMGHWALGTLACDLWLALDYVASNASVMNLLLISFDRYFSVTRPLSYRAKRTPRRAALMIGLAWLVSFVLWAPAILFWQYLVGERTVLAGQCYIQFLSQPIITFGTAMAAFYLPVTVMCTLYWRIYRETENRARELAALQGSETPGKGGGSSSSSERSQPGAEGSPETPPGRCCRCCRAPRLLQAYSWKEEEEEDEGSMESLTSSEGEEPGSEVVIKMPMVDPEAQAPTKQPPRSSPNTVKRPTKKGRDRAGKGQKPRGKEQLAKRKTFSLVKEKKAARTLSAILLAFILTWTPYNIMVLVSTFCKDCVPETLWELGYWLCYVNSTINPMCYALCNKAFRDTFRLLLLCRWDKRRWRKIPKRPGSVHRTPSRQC
# Outline: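 Homogeneous fluorescence calcium flux, agonist mode. Human M1-expressing CHO cells; compound dosed at 15 concentrations, three independent runs; signal sampled every 1 sec.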
# [13] = biological target: Beta-2 adrenergic receptor (Homo sapiens) (UniProt P07550); experiment: Adrenergic beta2 receptor (ADRB2) small molecule antagonists, cell-based qHTS assay (AID 1963592); note: nearly all actives have a fitted effect of over 50% in size; note: potency is the fitted concentration of half-maximal effect
# Sequence of Beta-2 adrenergic receptor (Homo sapiens) (P07550 whole entry, looked up): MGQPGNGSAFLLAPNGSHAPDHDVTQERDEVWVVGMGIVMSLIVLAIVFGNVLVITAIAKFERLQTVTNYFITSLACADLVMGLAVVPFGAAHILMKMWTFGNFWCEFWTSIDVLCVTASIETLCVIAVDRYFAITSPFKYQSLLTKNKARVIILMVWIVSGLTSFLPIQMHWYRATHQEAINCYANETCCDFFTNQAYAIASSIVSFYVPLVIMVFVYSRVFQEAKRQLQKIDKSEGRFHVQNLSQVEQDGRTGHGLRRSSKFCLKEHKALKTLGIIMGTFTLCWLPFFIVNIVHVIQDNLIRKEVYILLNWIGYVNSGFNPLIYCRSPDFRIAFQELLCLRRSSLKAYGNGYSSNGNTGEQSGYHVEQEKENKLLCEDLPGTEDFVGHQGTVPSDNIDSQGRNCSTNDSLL
# Outline: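 Assay format: CHO-ADRB2 cells, 18-20hr seeding at 37C/5% CO2, then compound plus 1nM isoproterenol agonist mix for 0.5hr RT. Homogeneous time-resolved fluorescence cAMP detection after 1hr, expressed as 665/615 nm ratio.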
# [14] = biological target: D(2) dopamine receptor (Homo sapiens) (UniProt P14416); experiment: Dopamine D2 receptor (DRD2) small molecule agonists, cell-based qHTS assay (AID 1963594); note: nearly all actives have a fitted effect of over 35% in size
# Sequence of D(2) dopamine receptor (Homo sapiens) (P14416 whole entry, looked up): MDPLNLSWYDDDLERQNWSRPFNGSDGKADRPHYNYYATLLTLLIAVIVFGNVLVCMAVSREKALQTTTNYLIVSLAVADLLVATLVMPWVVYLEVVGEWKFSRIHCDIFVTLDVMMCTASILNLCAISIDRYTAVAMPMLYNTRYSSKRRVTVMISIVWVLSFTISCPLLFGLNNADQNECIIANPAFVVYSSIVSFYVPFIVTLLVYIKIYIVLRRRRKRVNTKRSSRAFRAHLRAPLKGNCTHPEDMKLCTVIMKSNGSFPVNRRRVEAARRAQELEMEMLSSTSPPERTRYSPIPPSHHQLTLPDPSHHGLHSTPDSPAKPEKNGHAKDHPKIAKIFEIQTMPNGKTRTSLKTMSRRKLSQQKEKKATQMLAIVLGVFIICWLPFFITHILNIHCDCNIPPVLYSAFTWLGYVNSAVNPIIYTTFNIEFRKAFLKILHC
# Outline: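 HEK293 cells stably expressing human DRD2, pre-treated with PDE inhibitor Ro20-1724 (0.1 mM final) and compound 10 min at room temperature, then stimulated with NKH477 (200nM […]) for 30 min. cAMP read by HTRF (665/620 nm).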
# [15] = biological target: D(2) dopamine receptor (Homo sapiens) (UniProt P14416); experiment: Dopamine D2 receptor (DRD2) small molecule antagonists, cell-based qHTS assay (AID 1963595; active = well fitted inhibition curve with a large enough effect in the signal ratio in the repeat runs, with a control signal flat; the % refers to the signal ratio; note: potency is the fitted concentration of half-maximal effect)
# Outline: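 In this cell-based antagonist screen, compounds act for 10 min at room temperature before a 30 min challenge with 12 nM quinpirole and 200 nM NKH477. cAMP is quantified by HTRF competition in DRD2-HEK293 cells containing 0.1 mM Ro20-1724.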
# [16] = p53 small molecule agonists, cell-based qHTS assay with rat liver microsomes (AID 1963578)
# Outline: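 With rat liver microsomes and NADPH present (0.5 mg/mL final each), p53RE-bla cells are treated with compound for 16 h at 37 C. LiveBLAzer detection mixture is then applied for 2 h at room temperature in the dark.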
# [17] = biological target: Muscarinic acetylcholine receptor M1 (Homo sapiens) (UniProt P11229); experiment: Cholinergic receptor muscarinic 1 (CHRM1) small molecule antagonists, cell-based qHTS assay (AID 1963588); note: nearly all actives have a fitted effect of over 40% in size; note: potency is the fitted concentration of half-maximal effect
# Outline: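 Compounds were tested at 15 concentrations in three independent runs. Dye-loaded CHRM1-CHO cells were exposed 5 min at room temperature before stimulation by acetylcholine added at 50nM. Intracellular calcium was read kinetically on FDSS for 3 min.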
# [18] = cAMP Responsive Elements (CRE) small molecule agonists, cell-based qHTS assay (AID 1963590)
# Outline: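 HEK 293T cells stably bearing CRE-bla were plated at 2,000 cells per well and rested 18 h. Compounds, positive controls or DMSO were added for 3 h at 37 C. LiveBLAzer B/G substrate was then loaded for 2 h at room temperature.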
# [19] = cAMP Responsive Elements (CRE) small molecule antagonists, cell-based qHTS assay (AID 1963591; active = well fitted inhibition curve with a large enough effect in the signal ratio in the repeat runs, not every such curve was filed as active; the % refers to the signal ratio)
# Outline: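 First, CRE-bla HEK293T cells settled 18 h at 37 C. Next, compound and 0.25 uM final NKH477 were applied for 3 h. Last, LiveBLAzer B/G substrate was loaded for 2 h at room temperature.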
# [20] = biological target: Beta-2 adrenergic receptor (Homo sapiens) (UniProt P07550); experiment: Adrenergic beta2 receptor (ADRB2) small molecule agonists, cell-based qHTS assay (AID 1963593);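 note: CHO cells stably overexpressing human ADRB2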
# Outline: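 CHO cells stably over-expressing ADRB2 were plated overnight at 37C, then dosed with compounds plus a stimulation mix containing 100uM IBMX and 25uM Ro-20-1724 for 0.5hr at room temperature. cAMP was measured by HTRF competition, 1hr.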
Structure (SMILES),Potency [1],Potency [2],Potency [3],Potency [4],Potency [5],Potency [6],Potency [7],Potency [8],Potency [9],Potency [10],Potency [11],Potency [12],Potency [13],Potency [14],Potency [15],Potency [16],Potency [17],Potency [18],Potency [19],Potency [20]
COc1cc([C@H]2Oc3cc([C@H]4Oc5cc(O)cc(O)c5C(=O)[C@@H]4O)ccc3O[C@@H]2CO)ccc1O,inactive,inactive,inactive,inactive,inactive,inactive,inactive,inactive,inactive,inactive,inactive,inactive,inactive,inactive,inactive,,,,,
N#Cc1ccccc1,inactive,inactive,inactive,inactive,inactive,inactive,inactive,inactive,inactive,inactive,,,inactive,,inactive,inactive,inactive,inactive,inactive,
CCCCCNCCCCC,inactive,inactive,inactive,inactive,inactive,inactive,inactive,,inactive,inactive,inactive,inactive,inactive,inactive,,,inactive,inactive,inactive,inactive
CC(=O)Nc1ccc(C(=O)CCl)cc1,inactive and 27.3 µM (active),54.8 µM (active) and 9.69 µM (active),inactive,inactive,inactive,inactive,inactive,inactive,,inactive,inactive,,inactive,inactive,inactive,,,,inactive,
CCc1ccc(O)cc1,inactive,inactive,inactive,inactive,inactive,inactive,inactive,inactive,inactive,inactive,inactive,inactive,inactive,,inactive,,inactive,inactive,inactive,inactive
CC1=NN(c2ccccc2)C(=O)C1,inactive,inactive,inactive,inactive,inactive,inactive,,inactive,inactive,,,,inactive,inactive,inactive,,,inactive,inactive,inactive
NC(=O)NC(N)=O,inactive,inactive,inactive,inactive,inactive,inactive,inactive,inactive,inactive,inactive,inactive,inactive,,inactive,,inactive,inactive,,inactive,
O=C1CCCC1,inactive,inactive,inactive,inactive,inactive,inactive,inactive,inactive,inactive,inactive,inactive,inactive,,inactive,inactive,inactive,inactive,inactive,inactive,
CCCCCCCCCCCCCC[N+](C)(C)Cc1ccccc1,24.7 µM (active) and 13.3 µM (active) and 12.6 mM (active),inactive,inactive,inactive,inactive,inactive and 17.8 mM (active),46.5 µM (active) and inactive,inactive,inactive,1.2 µM (active) and 4.1 µM (active) and inactive,inactive and 20 mM (active),inactive,inactive,inactive,,,2.7 µM (active) and 631 µM (active),,inactive,inactive
CC(C)(Oc1ccc(C2CC2(Cl)Cl)cc1)C(=O)O (configuration not stated),inactive,inactive,inactive,inactive,inactive,inactive,inactive,inactive,,,,,inactive,inactive,inactive,,,inactive,,inactive
Nc1ccc2c(O)cc(S(=O)(=O)O)cc2c1,inactive,inactive,inactive,inactive,inactive,inactive,inactive,inactive,,inactive,inactive,inactive,,inactive,inactive,,,inactive,inactive,
O=C(O)c1ccc(C(=O)O)cc1,inactive,inactive,inactive,inactive,inactive,inactive,inactive,inactive,inactive,inactive,inactive,inactive,inactive,inactive,inactive,inactive,inactive,inactive,inactive,inactive
Oc1c(Cl)cc(Cl)c(Cl)c1Cl,inactive,inactive,inactive,inactive,inactive,inactive,inactive,inactive,,inactive,inactive,inactive,,inactive,inactive,,inactive,,inactive,
Oc1c(Cl)cc(Cl)c(Cl)c1Cc1c(O)c(Cl)cc(Cl)c1Cl,21.6 µM (active) and 30.6 µM (active) and 26.6 µM (active),24.3 µM (active),inactive,inactive,inactive,36.3 µM (active) and inactive,,18.2 µM (active),,,,,inactive and 48.6 µM (active),inactive,inactive,,,,,
O=[N+]([O-])c1ccccc1C(F)(F)F,inactive,inactive,inactive,inactive,inactive,inactive,inactive,inactive,inactive,,inactive,inactive,,,inactive,inactive,inactive,inactive,inactive,inactive
Cc1cccc2n[nH]nc12,inactive,inactive,inactive,inactive,inactive,inactive,inactive,inactive,inactive,inactive,inactive,inactive,inactive,inactive,inactive,,inactive,inactive,inactive,
c1ccc(Oc2ccccc2)cc1,inactive,inactive,inactive,inactive,inactive,inactive,inactive,inactive,inactive,inactive,inactive,inactive,inactive,inactive,inactive,,inactive,,inactive,inactive
COc1ccc(C)cc1N,inactive,inactive,inactive,inactive,inactive,inactive,inactive,inactive,inactive,inactive,inactive,inactive,inactive,inactive,inactive,,inactive,inactive,inactive,inactive
CCn1c2ccccc2c2cc(N)ccc21,inactive,inactive,inactive,inactive,inactive,inactive,inactive,inactive,inactive,inactive,inactive,inactive,67.9 µM (active) and inactive,inactive,,inactive,inactive,inactive,inactive,inactive
CCCCOCCOCCSC#N,inactive,inactive,inactive,inactive,inactive,inactive,inactive,inactive,,inactive,inactive,inactive,inactive,inactive,inactive,inactive,inactive,,inactive,inactive
O=C(Oc1ccccc1)c1ccccc1O,inactive,inactive and 68.6 µM (active),inactive,inactive,inactive,inactive and 40.8 µM (active),inactive,inactive,,inactive,inactive,inactive,inactive,inactive,,,inactive,inactive,inactive,inactive
O=C(O)c1cccc(C(=O)O)c1,inactive,inactive,inactive,inactive,inactive,inactive,inactive,inactive,,inactive,inactive,inactive,inactive,inactive,inactive,,inactive,inactive,inactive,inactive
Cc1occc(=O)c1O,inactive,inactive,inactive,inactive,inactive,inactive,inactive,inactive,,inactive,inactive,inactive,inactive,inactive,inactive,,inactive,inactive,inactive,inactive
CCC(C)(C)C(=O)O[C@H]1C[C@@H](C)C=C2C=C[C@H](C)[C@H](CC[C@@H]3C[C@@H](O)CC(=O)O3)[C@H]21,inactive,inactive,inactive,inactive,inactive,inactive,inactive,inactive,inactive,,,,inactive,inactive,19.3 µM (active) and inactive,inactive,,inactive,,
CC(=O)Oc1ccc(C(c2ccc(OC(C)=O)cc2)c2ccccn2)cc1,inactive,121 nM (active) and 841 nM (active),inactive,inactive,inactive,inactive,inactive,inactive,,,,,inactive,inactive,inactive,inactive,,,,inactive
O=Nc1ccc(O)cc1,inactive,inactive,inactive,inactive,inactive,inactive,inactive,inactive,,inactive,inactive,inactive,inactive,inactive,inactive,,inactive,inactive,inactive,inactive
CCCCCC(=O)O,inactive,inactive,inactive,inactive,inactive,,inactive,,inactive,inactive,inactive,inactive,inactive,inactive,inactive,inactive,inactive,inactive,inactive,inactive
CCCCCCCCCCCCCC(=O)O,inactive,inactive,inactive,inactive,inactive,inactive,inactive,inactive,,inactive,inactive,inactive,inactive,inactive,inactive,inactive,,inactive,inactive,inactive
Cc1c(N(C)C)c(=O)n(-c2ccccc2)n1C,inactive,69.8 µM (active) and inactive,inactive,inactive,inactive,inactive,inactive,inactive,,inactive,inactive,inactive,inactive,inactive,inactive,,inactive,inactive,inactive,inactive
CC(=O)Nc1ccccc1,inactive,inactive,inactive,inactive,inactive,inactive,inactive,inactive,,inactive,inactive,inactive,inactive,inactive,inactive,,inactive,inactive,inactive,inactive
